Screen size: about 1,200 compounds; about 210 (18%) were called active. Cut-off read from the data, not from the text of the source: active = inhibition above about 30%; inactive = the rest. These entries were drawn from the full list.

This experiment in a line: fluorescence readout artefact check – biochemical, HTRF, uHTS, artefact control for SUMOylation inhibitor project, confirmation (AID 2069). The settings on record: HTRF interference counterscreen, at 35 µM, stronger effect = higher value. For orientation: Time-resolved FRET reads energy transfer from a long-lived donor to a nearby acceptor.
With `Cc1cc(Br)ccc1-n1[nH]c(C)c(C=Nc2cccc3nsnc23)c1=O`, the inhibition is 14.9% (inactive).
For the compound `CCOC(=O)Cn1c2ccccc2c2nc3ccccc3nc21`, the inhibition is 25.7% (inactive).
For `COc1cccc(Cn2cccc(NC(=O)Nc3ccccc3C)c2=O)c1` the value was 0% (inactive); for `CCCCn1c(NC(C)=O)c(C#N)c2nc3ccccc3nc21`, 33% (active).
As to `Cc1cnc(C(=O)OCC(=O)c2ccc(F)cc2)cn1`, the inhibition was -5.75% (inactive).
On to `Cc1ccc(Cn2nnnc2CN2CCC(NC(=O)C(C)(C)C)CC2)cc1`, for which the inhibition is 5.15% (inactive).
In the case of `O=[N+]([O-])c1cc([N+](=O)[O-])c2nonc2c1Nc1ccc(O)cc1`, the inhibition is -10.7% (inactive).
Under `CCOc1ccc(NC(=S)Nc2cccc3ccccc23)cc1` stands -13.5% (inactive); under `Cc1cc(=O)n2[nH]c(N)c(N=Nc3ccccc3)c2n1`, -13.8% (inactive).
In the case of `Cn1c(C(=O)NCC2CCCO2)cc2c(=O)n3ccccc3nc21` (stereo not given), the inhibition was 51% (active).
Consider `Cc1ccc(C(=O)Nc2nnc(CC(=O)N/N=C/c3ccc(O)c(O)c3)s2)cc1`, for which the inhibition is -1% (inactive).
On to `O=C(Nc1ccccc1)c1ccc2nc(-c3ccco3)c(-c3ccco3)nc2c1`, for which the inhibition was 22.8% (inactive).
As for `CCOC(=O)N1CCN(C(=O)c2cccn3c(=O)c4cc(Cl)ccc4nc23)CC1`, the inhibition was 43.5% (active).
Take `COc1ccc(C(=O)Nc2ccc(-c3nnn(CC(=O)N4CCN(C(=O)c5ccco5)CC4)n3)cc2)cc1`: the inhibition is 25.6% (inactive).
In the case of `O=C1Nc2ccc(C(F)(F)F)cc2N2CCCC12` (stereo not given), the inhibition is 5.75% (inactive).
As to `O=C(N/N=C/c1ccc(-c2ccc(S(=O)(=O)Nc3ncccn3)cc2)o1)c1cc2ccccc2cc1O`, the inhibition was 28.5% (inactive).
On to `N=c1c(S(=O)(=O)c2ccc(Cl)cc2)cc2c(=O)n3ccccc3nc2n1Cc1ccco1`, for which the inhibition was -23.2% (inactive).
Consider `Cc1ccccc1NC(=O)c1ccc(N/N=C/c2ccccc2O)c([N+](=O)[O-])c1`, for which the inhibition is 24.7% (inactive).
Under `CCOc1ccc(/C=C2/SC(=S)N(CCC(=O)Nc3ccc(C(=O)O)cc3)C2=O)cc1` stands 4.55% (inactive); under `COc1ccc(C2C3=C(CCCC3=O)Nc3c(-c4ccccc4)c(C)nn32)cc1` (stereo not given), 46.6% (active); under `COCCNC(=O)Nc1ccc2nc(-c3ccco3)c(-c3ccco3)nc2c1`, 52.4% (active).
Consider `O=[N+]([O-])c1ccccc1/C=C/C=N/n1c(-c2cc(-c3ccccc3)n[nH]2)n[nH]c1=S`, for which the inhibition was -4% (inactive).
In the case of `Cc1ccc(NC(=O)CN2C(=O)S/C(=C\c3ccc(-c4cccc(C(=O)O)c4C)o3)C2=O)cc1C`, the inhibition was 26.3% (inactive).
Consider `Cc1nc2ccc(NC(=O)NCc3ccco3)cc2s1`, for which the inhibition is 31.5% (active).
Take `COc1cc(C2c3c(oc4ccccc4c3=O)C(=O)N2c2nccs2)ccc1O` (stereo not given): the inhibition was 7.95% (inactive).
For `CCN(CC)S(=O)(=O)c1cc(C)ccc1SC` the value was -1.75% (inactive); for `CCCN(CC1CC1)c1nc(N)c2c(N)nc(OC)cc2c1C#N`, 10.2% (inactive).
On to `COc1cc(OC)cc(-c2nc(-c3ccccc3)no2)c1`, for which the inhibition was -17.7% (inactive).
Regarding `O=[N+]([O-])c1c(NCCCO)cc(Sc2nc3ccccc3s2)c2nonc12`, the inhibition was 3.25% (inactive).
With `COc1ccc(C=Nc2cccc3ncccc23)cc1`, the inhibition is -4.65% (inactive).
For the compound `COc1ccc(Br)cc1C1CC(=O)N2CN(Cc3ccccc3)CSC2=C1C#N` (stereo not given), the inhibition is -9.75% (inactive).
For the compound `Cc1ccc2nsnc2c1NC(=O)c1ccc(-c2cc(Cl)ccc2Cl)o1`, the inhibition was 20.6% (inactive).
In the case of `COc1ccc(-c2cc(-c3ccccc3)n3ncnc3n2)cc1`, the inhibition was 53.7% (active).
As to `O=C(Nc1ccc2oc(=O)ccc2c1)c1ccc(-c2cccc(Cl)c2)o1`, the inhibition is 12.1% (inactive).
Turning to `CCOCCCN1CN(Cc2ccco2)CNC1=S`, the inhibition is 39.1% (active).
Turning to `S=C(Nc1ccc(Cl)cc1)Nc1cccc2cnccc12`, the inhibition was 1.3% (inactive).
Turning to `O=C(NCc1ccccc1)c1ccc2nc(-c3ccco3)c(-c3ccco3)nc2c1`, the inhibition is 15.6% (inactive).
For `CC(=O)c1ccc2c(c1)C1C=CCC1C(C(=O)O)N2` (stereo not given) the value was 70.7% (active).
Take `O=C(NN1C(=O)/C(=C/C=C/c2ccco2)SC1=S)c1ccncc1`: the inhibition is 16.8% (inactive).
On to `Oc1ccc(N=Cc2c(O)ccc3ccccc23)cc1`, for which the inhibition is 10.2% (inactive).
With `C=CCn1c(N)c(C(=O)OC(C)(C)C)c2nc3ccccc3nc21`, the inhibition is 32.7% (active).
In the case of `CN(C)C=Nc1ccc2nn(-c3ccccc3)nc2c1`, the inhibition is 58.8% (active).
Take `Cc1ccccc1-c1nc2cc(N)ccc2o1`: the inhibition is 46.2% (active).
In the case of `CCN(CC)CCOC(=O)c1ccc(N/C=C(/C#N)c2nc(-c3ccc(OC)c(OC)c3)cs2)cc1`, the inhibition was 6.75% (inactive).
As for `O=[N+]([O-])c1ccc(O)c(/C=N/NC(=S)Nc2ccc(Cl)cc2Cl)c1`, the inhibition was -23.9% (inactive).
Take `COc1cc(/C=N/NC(=O)c2cc(-c3ccco3)nc3ccccc23)cc(OC)c1O`: the inhibition is -5.6% (inactive).
On to `N#CC1=C(N)Oc2n[nH]c(-c3cccs3)c2C1c1ccoc1` (stereo not given), for which the inhibition is -10.8% (inactive).
Under `COc1ccc2c(c1)CC/C(=C\C=C\c1ccccc1)C2=O` stands 6.1% (inactive); under `Cc1nn(-c2ccccc2)c2sc(C(=O)NNC(=O)COc3ccccc3)cc12`, 10.2% (inactive).
In the case of `COc1ccc(Br)cc1CNc1ccc(O)cc1`, the inhibition is -15.2% (inactive).
Consider `CCCCn1c(NS(=O)(=O)c2ccccc2)c(S(=O)(=O)c2ccc(C)cc2)c2nc3ccccc3nc21`, for which the inhibition was 16.1% (inactive).
Take `COc1cc(=O)n(C)c2c(OCC3OC(C)(C)OC3(C)C)cccc12` (stereo not given): the inhibition is 2.3% (inactive).
With `CCOC(=O)N1CCc2c(sc3c2c(=O)n(Cc2ccccc2)c(=O)n3CC(=O)NCCOC)C1`, the inhibition was -6.7% (inactive).
For `CCN(CC(=O)c1c(N)n(C)c(=O)n(C)c1=O)c1cccc2ccccc12`, the inhibition was 11.8% (inactive).
Turning to `O=C(Nc1cccc2nsnc12)c1ccc(-c2ccc(Br)cc2)o1`, the inhibition is 22.6% (inactive).
Under `Cc1cccc2nc(-c3ccco3)c(Nc3ccc4c(c3)OCO4)n12` stands -6.85% (inactive); under `CCOC(=O)c1c(C)oc2c1C(=O)c1ccccc1C2=O`, 1.65% (inactive).
In the case of `S=c1[nH]nc(-c2ccncc2)n1/N=C/c1cn(-c2ccccc2)nc1-c1ccc(Cl)cc1`, the inhibition is -1.35% (inactive).
On to `Oc1cccc(C=NCc2ccccc2)c1O`, for which the inhibition is -0.8% (inactive).
For `CC(=O)C1=C(O)C=C(c2ccco2)CC1c1ccco1` (stereo not given) the value was -2.85% (inactive); for `O=C1/C(=C/c2coc3ccc(O)cc3c2=O)SC(=S)N1c1ccccc1`, 4.9% (inactive); for `CCOc1cc2c(C#N)c(N3CCNCC3)nc(N)c2c(N)n1`, 47.2% (active).
In the case of `COCCn1c(-c2ccco2)nc2nc3ccccc3nc21`, the inhibition was 12.7% (inactive).
For `Cc1ccc(C(=O)Nc2ccccc2C(=O)N2CCN(c3ccccc3)CC2)cc1`, the inhibition was -8.05% (inactive).
Under `CCOC(=O)c1c(-c2ccccc2)oc2ccc(OC(C)C(=O)O)cc12` (stereo not given) stands 58.6% (active); under `O=C(CCc1ccccc1)NNc1cc(N2CCCCC2)nc(N2CCCCC2)n1`, 14.2% (inactive).
For `COc1ccc(/C=C2/SC(=S)N(c3ccc(S(=O)(=O)Nc4nccs4)cc3)C2=O)cc1` the value was -18% (inactive); for `O=[N+]([O-])c1ccc2nc(CCCc3nc4ccc([N+](=O)[O-])cc4[nH]3)[nH]c2c1`, 28.1% (inactive).
For `O=c1[nH]c(Nc2ccccc2)cc2ccccc12`, the inhibition was 41% (active).
In the case of `CC(=O)Oc1c(/C=C(\C#N)C(N)=O)[nH]c2ccccc12`, the inhibition was -17.9% (inactive).
Take `CC(=O)c1sc2nc(-c3ccco3)ccc2c1N`: the inhibition was 48.3% (active).
On to `Cc1ccc(Sc2cc(NCCCO)c([N+](=O)[O-])c3nonc23)cc1`, for which the inhibition is 0.15% (inactive).
Under `O=C(NNc1cc(N2CCOCC2)nc(N2CCOCC2)n1)c1ccc(Cl)c(Cl)c1` stands -6.9% (inactive); under `CCC(=O)N1CCc2cc(S(=O)(=O)NC(C(=O)NCc3ccc(C)cc3)C(C)C)ccc21` (stereo not given), -2.25% (inactive).
For `Cc1cc(-c2csc(N)n2)c(C)n1Cc1ccco1`, the inhibition was -4.05% (inactive).
As for `O=C1CC(c2ccco2)CC(O)=C1C=Nc1cc(Cl)ccc1O` (stereo not given), the inhibition is -2.5% (inactive).
`O=C(O)c1ccc(N2N=C(c3ccccc3)CC2c2ccccc2)cc1` (stereo not given): the inhibition was 60.1% (active).
Consider `O=C(O)/C=C/C(=O)Nc1ccc2c(c1)NC(=O)CO2`, for which the inhibition is -0.95% (inactive).
Consider `CCC(NC(=O)Cc1c(C)c2c(cc(C)c3c(C)c(C)oc32)oc1=O)C(=O)O` (stereo not given), for which the inhibition is 51.6% (active).
Under `COc1ccc(/C=C/c2cc(C(=O)O)c3ccccc3n2)cc1` stands 68.2% (active); under `Cc1c(N=C2C=CC(=O)c3ccccc32)c(=O)n(-c2ccccc2)n1C`, -29.4% (inactive); under `NC(=O)c1sc2nc(-c3ccco3)ccc2c1N`, 41.8% (active).
Under `S=C(Nc1ccc2nsnc2c1)N1CCCCCC1` stands 6.8% (inactive); under `N#Cc1c(N)n(CCNC(=O)c2ccccc2)c2nc3ccccc3nc12`, 19.1% (inactive).
Under `O=C(O)CCCN1C(=O)/C(=C/c2cn(-c3ccccc3)nc2-c2cccs2)SC1=S` stands 4.55% (inactive); under `Oc1ccc(NC(=S)Nc2ccc(O)cc2)cc1`, 19.6% (inactive); under `C=C(C)[C@@H]1CC[C@]2(C(=O)O)CC[C@]3(C)[C@H](CC[C@@H]4[C@@]5(C)CC[C@H](O)C(C)(C)[C@@H]5CC[C@]43C)[C@@H]12`, 5.35% (inactive).
With `O=C(CSc1nnc(SCc2ccc(Cl)cc2)s1)N/N=C/c1c[nH]c2ccccc12`, the inhibition is 9.75% (inactive).
Under `CC(O)C(=O)N/N=C/c1cccc(Cl)c1Cl` (stereo not given) stands -5.5% (inactive).
Consider `CC1=C(C#N)C(=O)NC(=O)/C1=C/c1ccc(-c2ccc(S(N)(=O)=O)cc2)o1`, for which the inhibition is 19.2% (inactive).
`CCCNC(=O)c1ccc2c(=O)c(O)c(-c3ccsc3)[nH]c2c1`: the inhibition is 46.5% (active).
On to `CSc1ccc(-c2cc(=O)c3ccccc3o2)cc1`, for which the inhibition is 60.2% (active).
For `N#Cc1cnn2c(-c3ccccc3)ccnc12`, the inhibition was 36.5% (active).
For `O=c1c(C(c2ccccc2)c2c(O)sc3ccccc3c2=O)c(O)sc2ccccc12` the value was 4.95% (inactive); for `N#Cc1cc2ccc(N3CCOCC3)cc2cc1C#N`, 9.35% (inactive).

Broadly, the inhibition is the relative decrease from the control value, in per cent.

The values above are taken from PubChem BioAssay AID2069 (Sanford-Burnham Center for Chemical Genomics, 2009).
